Bioassay records: PubChem, National Center for Advancing Translational Sciences (NCATS)
MCF10A rereplic = inducers of DNA re-replication in MCF 10A breast cells. MCF 10A DNA re-replication, Hoechst nuclear intensity, 48 h. 350,000 compounds, 2.9% hits. AID 624296. Potency, µM (doses to about 46.1 µM), most hits filed as activators; note: nearly all actives have a fitted effect of over 50% in size
KB-3-1 tox = KB-3-1 parental cell cytotoxicity | 400,000 compounds, 1.4% hits | AID 1347075 | KB-3-1 viability, CellTiter-Glo ATP luminescence, 72 h | Potency, µM (titrated, usually from 46.1 µM), most hits filed as cytotoxic; note: nearly all actives have a fitted effect of over 60% in size
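Screening of KB-3-1 cells (DMEM, 10% FBS, phenol-red free) ran from lowest to highest compound concentration; after 72 h at 37 °C viability was read luminescently and curves fitted.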
SW480 rereplic = inducers of DNA re-replication in SW480 colon cancer cells; AID 624297; SW480 DNA re-replication, Hoechst DNA content imaging, 48 h; 340,000 compounds, 1.8% hits; Potency, µM (titrated, usually from 46.1 µM), usual class: activators; note: nearly all actives have a fitted effect of over 55% in size
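First, 250 cells per well were seeded. Next, compound or vehicle (23 nL) was pinned in, plates sat 48 hr at 37 C. Finally Hoechst was added for 40 min before fluorescence scanning.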
KB-V1 cytotox = KB-V1 MDR subline cytotoxicity | KB-V1 MDR cells viability, CellTiter-Glo, 72 h | AID 1347076 | 400,000 compounds, 3.4% hits | Potency, µM (series often up to 46.1 µM), most hits filed as cytotoxic; note: nearly all actives have a fitted effect of over 60% in size
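Readout: CellTiter-Glo luminescence, 10 min after addition. Cells: KB-V1 MDR subline, 72 h at 37 degrees C with compound. Analysis: corrected, normalized data fitted to concentration-effect curves.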
ELG1 DNA repair = ELG1-dependent DNA repair inhibition; HEK293T ELG1-luciferase reporter, luminescence, 16 h; DNA damage induced by 5-fluorouridine; 330,000 compounds, 2.3% hits; Potency, µM (titrated, usually from 46.1 µM), actives largely listed as inhibitors; AID 504467; note: nearly all actives have a fitted effect of over 55% in size
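Luminescence from the luciferase reporter, measured 30 min after ONE-Glo reagent at room temperature, was the read-out. Beforehand, 2,000 cells per well were exposed for 16 hr at 37 °C to 5-fluorouridine together with compound or vehicle.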
Numbers stand for hits; - = inactive; ? = inconclusive; . = not tested or not shown; [ ] = remark or other dose. Compounds with a hit are over-represented: about 8.1% of the library has one in this group of screens. Calls come from the whole dose curve; as a rule, active = well fitted curve in the direction sought with a large enough effect; inconclusive = small, poorly fitted or top-dose-only effect, or another doubt; inactive = no such curve, though single readings can be large; an effect the other way counts as inactive or inconclusive.

SMILES	MCF10A rereplic	KB-3-1 tox	SW480 rereplic	KB-V1 cytotox	ELG1 DNA repair
COc1ccccc1C(=O)Nc1ccc(OCC(=O)N2CC(C)CC(C)C2)cc1 (stereo not given)	-	-	-	-	-
CC(C)(C)NC(=O)c1ccnc(C(C)(C)C)c1	-	-	-	-	-
COc1ccc2nc(NC(=O)c3ccoc3C)sc2c1	?	-	-	7.3µM	?
CCCS(=O)(=O)NC(=O)C1(C)CCN(C(=O)c2cc(F)ccc2C)C1 (stereo not given)	.	-	.	-	.
Cc1ccc(Nc2cc(C)c3c(O)cccc3n2)cc1C	-	-	-	-	?
CCCC1CCC(c2ccc(OCC)cc2)=CC1=O (stereo not given)	-	-	-	-	?
COc1ccc(OC)c(Nc2nc3ccc(C)cc3n3cnnc23)c1	18µM	-	-	-	8.2µM
COc1cccc(C(=O)/C=C/Nc2ccc(S(=O)(=O)Nc3cccc(C(C)=O)c3)cc2)c1	10µM	-	21µM	?	?
O=C(NCC1CCCO1)C(=O)NCC(c1ccco1)N1CCN(c2ccc(F)cc2)CC1 (stereo not given)	-	-	-	8.2µM	-
Cc1ccccc1Nc1nc(N)nc(CSc2nnc(C)n2C)n1	-	-	-	-	-
COc1cccc(-c2nc(NCc3ccccc3)c3ccccc3n2)c1O	-	-	-	-	-
Cc1ccc(S(=O)(=O)C[C@@H]2OC[C@H](C)N2S(=O)(=O)c2ccc(C)cc2)cc1	.	-	.	?	.
CN(C)c1ccc(/C=C2\C=Cc3cc([N+](=O)[O-])ccc32)cc1	.	?	.	-	.
Cc1ccc(S(=O)(=O)CCSC(=N)N)cc1	18µM	-	6.5µM	-	?
CCSc1cc(C)nc2c(-c3ccccc3)cnn12	-	?	-	?	?
Cc1c(C(=O)NCc2ccco2)sc2nc(-c3ccccc3)cn12	?	16µM	?	-	?
CCOC(=O)C1CCN(c2cc3c(cc2NC(=O)c2ccc(OC)c(OC)c2)n(C)c(=O)n3C)CC1	-	-	-	?	1.6µM
CCn1c(SCC(=O)Nc2ccccc2N2CCOCC2)nnc1-c1ccccc1	-	-	-	18.4µM	-
CC1Cc2ccccc2N1C(=O)C1CCCN(S(=O)(=O)c2cccc3cccnc23)C1 (stereo not given)	-	?	?	?	21µM
COc1cccc(/C=N/NC(=O)C(=O)N/N=C/c2cccc(OC)c2O)c1O	-	?	6.51µM	-	?
Cc1ccc2c(CN3CCCCC3)cc(=O)oc2c1C	?	-	-	-	?
Cc1nn(CC(=O)NCCCN2CCCC2=O)c(C)c1[N+](=O)[O-]	-	-	?	-	-
COc1ccc(C(=O)N(C)[C@H]2C[C@H]3c4[nH]c5ccccc5c4CCN3C(=O)[C@H]2CO)cc1	.	-	.	-	.
CCN1CSC(=S)N(Cc2ccccc2)C1	?	?	18µM	-	-
C[C@H]1CN([C@@H](C)CO)S(=O)(=O)c2ccc(Br)cc2O[C@H]1CN(C)S(=O)(=O)c1ccccc1	.	-	.	?	.
SMILES	MCF10A rereplic	KB-3-1 tox	SW480 rereplic	KB-V1 cytotox	ELG1 DNA repair
Cc1ccc(NC(NC(=O)Cc2ccccc2)C(Cl)(Cl)Cl)cc1 (stereo not given)	-	?	-	15µM	-
COc1ccccc1NC(=O)C1=C(C)Nc2nc(-c3cccs3)nn2C1c1cccnc1 (stereo not given)	-	-	-	-	18µM
O=C/C(=C\Nc1ccc(Br)cc1)c1nc2ccccc2o1	-	-	-	-	-
C=CCN(c1ccccc1)S(=O)(=O)c1cccc(C(=O)NCc2ccco2)c1	-	-	-	18µM	-
CC(C)CC(NC(=O)OCc1ccccc1)C(=O)NC(Cc1ccccc1)C(=O)CCl (stereo not given)	7.31µM	?	6.51µM	?	.
COc1ccc(OC)c(S(=O)(=O)N2CCC(C(=O)Nc3cc(C)ccc3C)CC2)c1	?	-	4.61µM	?	?
Nc1nc(SCC(=O)NCc2ccco2)[nH]c(=O)c1-c1ccccc1	-	-	?	-	-
CC[C@]12C(=O)N(C)C[C@H]([C@@H]3C(=O)N(Cc4ccccc4)C(=O)[C@@H]31)N2C(=O)c1ccc(Br)cc1	-	-	-	?	.
Cc1nc2ncccn2c1-c1csc(Nc2ccccc2)n1	-	-	-	-	?
O=C(Nc1ccc(-c2nc3cc(Cl)ccc3o2)cc1)C1CCCO1 (stereo not given)	?	-	-	10µM	?
CN(C)c1ccc(C=O)cc1[N+](=O)[O-]	.	-	.	-	.
CC(=O)NC(c1cccc(F)c1)c1nc(-c2ccoc2)cs1 (stereo not given)	.	-	.	?	.
CCSc1nnc2c(n1)OC(c1ccc(OC)c(OC)c1)N(C(C)=O)c1ccccc1-2 (stereo not given)	.	-	.	-	.
COc1cc(NC(=O)C(Cc2ccccc2)NS(=O)(=O)c2cccc3nsnc23)cc(OC)c1 (stereo not given)	.	?	.	-	.
Cc1ccc(-c2csc(NC(=O)/C=C/c3cccs3)n2)cc1C	?	?	-	9.2µM	?
Cc1ccc(CCNC(=O)CCS(=O)(=O)c2cc3c(cc2Cl)NC(=O)CO3)cc1	.	-	.	-	.
Cc1ccc(SCC(=O)Nc2ccc(N3CCOCC3)cc2)c(C)c1	-	-	-	-	-
COc1ccc(C(=O)NC(CC(=O)O)c2cc([N+](=O)[O-])ccc2Cl)c(SC)c1 (stereo not given)	-	-	-	-	-
O=S(=O)(c1ccc(F)cc1)c1snnc1-c1ccccc1	7.31µM	13µM	-	-	-
NS(=O)(=O)c1ccc(NC(=O)c2cc(-c3cc(Cl)ccc3O)n[nH]2)cc1	-	-	-	-	5.17µM
COc1ccccc1-c1cc(C(F)(F)F)nc(S(=O)(=O)CCCC(=O)Nc2cccnc2Cl)n1	?	-	?	-	?
COc1cc2c(NC3CCN(C(C)C)CC3)nc(N3CCCN(C)CC3)nc2cc1OCCOCCN(C)C	.	?	.	-	.
O=C(c1ccccc1Cl)N1CCN(S(=O)(=O)c2cccs2)CC1	-	-	-	-	-
CCOC(=O)c1ccc(NC(=O)c2c(NCc3cccs3)sc3c2CCCCC3)cc1	.	-	.	-	.
Cc1nc(N=C(N)N)nc2ccccc12	-	8.2µM	-	?	-
SMILES	MCF10A rereplic	KB-3-1 tox	SW480 rereplic	KB-V1 cytotox	ELG1 DNA repair
Cc1ccc(NC(=O)c2ccc(OCc3c(C)noc3C)cc2)cc1C	-	?	-	?	10µM
O=C(Cn1ncc2c([nH]c3ccccc32)c1=O)NCc1cccc(Cl)c1	.	-	.	-	.
Cc1ccc(NS(=O)(=O)c2ccc(NC(=O)c3ccc(Br)o3)cc2)c(C)c1	?	21µM	-	18µM	?
CC(C)C[C@H]1CN([C@@H](Cc2ccccc2)CN2CCC[C@@H]2CN2C(=O)C(=O)NC[C@@H]2Cc2ccccc2)C(=O)C(=O)N1CCc1ccccc1	.	?	.	-	.
CCc1ccc(-c2cc3c(=O)n(CC(=O)NCCN4CCCCC4C)nc(C)n3n2)cc1 (stereo not given)	?	?	18.4µM	-	-
COc1ccc(NC(=O)c2ccc(CN(c3cc(Cl)ccc3C)S(=O)(=O)c3ccccc3)cc2)cc1OC	-	-	-	3.66µM	-
CCCn1c(CCC(=O)Nc2cc(OC)cc(OC)c2)nc2cccnc21	.	-	.	-	.
